From PubChem BioAssay
The list is not random: actives were taken first. Their share in the collection is about 2.2%.
sPLA2-III inh: Inhibits HGIII-sPLA2 liposome hydrolysis, primary screen; Q9NZ20; QFRET BODIPY PC-A2 liposome hydrolysis, fluorescence; inhibition, % at 12.2 µM; 370,000 tested, 0.56% active; AID 743126;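 active means inhibition above mean plus 3 SD of compounds lying within the high and low control bounds, cut at about 19% in these data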;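 further: 0% = median of test compound wells and 100% = no enzyme DMSO wells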
Target sequence (Q9NZ20 whole entry, looked up): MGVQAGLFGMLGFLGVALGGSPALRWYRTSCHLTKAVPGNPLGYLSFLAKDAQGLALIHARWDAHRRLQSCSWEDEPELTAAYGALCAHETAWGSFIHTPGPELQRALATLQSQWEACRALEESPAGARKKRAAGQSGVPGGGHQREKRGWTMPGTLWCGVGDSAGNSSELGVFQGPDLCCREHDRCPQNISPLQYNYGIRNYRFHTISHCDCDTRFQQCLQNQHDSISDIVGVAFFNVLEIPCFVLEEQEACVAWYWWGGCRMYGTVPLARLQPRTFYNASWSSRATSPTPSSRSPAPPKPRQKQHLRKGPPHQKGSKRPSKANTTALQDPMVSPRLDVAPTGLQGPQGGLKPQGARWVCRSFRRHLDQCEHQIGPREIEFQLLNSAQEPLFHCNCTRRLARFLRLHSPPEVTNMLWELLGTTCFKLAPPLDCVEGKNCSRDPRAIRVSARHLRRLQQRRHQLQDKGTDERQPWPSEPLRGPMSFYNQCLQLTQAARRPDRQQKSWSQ
Efflux pump inh: antifungal efflux pump inhibition, Nile Red retention; 330,000 tested, 0.44% active; inhibition, % at 10 µM; S. cerevisiae Candida pump triplex;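 active means plate passing quality check with inhibition over a set limit, or well fluorescence over plate mean plus 4 SD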;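 further: Nile Red retained in pooled yeast measured as flow cytometry median fluorescence; 0% = buffer negative control and 100% = Enniatin B positive control; higher means more Nile Red kept so more efflux inhibition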
SKN-1 block: blocks SKN-1 activity in C. elegans | inhibition, % at 21.8 µM | C. elegans VP596 Pgst-4::GFP/RFP ratio, acrylamide-induced, 24 h | AID 624304 | 360,000 tested, 0.49% active;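 active means interference check ratio from 0.5 to 1.5 plus GFP to RFP signal ratio inhibition reaching or exceeding a fixed threshold, cut at about 30% in these data, passing the limit was not always enough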
Mot1-301 SUMO: blocks SUMOylation pathway, rescuing yeast Mot1-301 growth | S. cerevisiae Mot1-301 growth rescue, ATP luminescence, 38.5C; percent above DMSO median, 100 means doubled | growth rescue, % at 18.8 µM | 320,000 tested, 1% active;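 active means every valid replicate shows activation above 250% relative to neutral control wells; inactive means the rest, any valid replicate at or below 250%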;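 further: OY570 slx delta 5 strain wells were the positive control but not used for scaling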
sPLA2 confirm: human GIII-sPLA2 inhibition, confirmation; shares compounds with sPLA2-III inh; recombinant hGIII-sPLA2, BODIPY PC-A2 QFRET fluorescence; inhibition, % at 12.2 µM; 2,000 tested, 34% active; AID 743280;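 active means mean inhibition across triplicates above the hit cutoff set in the earlier primary screen, cut at about 19% in these data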;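 further: 0% = enzyme with DMSO and 100% = DMSO wells lacking enzyme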
BODIPY interf: 535nm fluorescence interference, HGIII-sPLA2 counter-screen; shares compounds with sPLA2-III inh; inhibition, % at 12.2 µM; AID 743282; 2,000 tested, 8.5% active; BODIPY FL product fluorescence interference, QFRET;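 active means average inhibition above the solvent-only control mean plus 3 SD, cut at about 6% in these data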;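 further: 0% = DMSO with substrate plus product and 100% = DMSO with substrate alone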
535nm interf DR: 535nm optical interference dose response, HGIII-sPLA2 counter-screen | 240 tested, under 10 active | shares compounds with sPLA2-III inh | IC50, µM | AID 743455 | BODIPY FL product fluorescence interference, cell-free;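 active means IC50 at or below 10 µM; inactive means IC50 above 10 µM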
An asterisk follows results filed as active; i = inactive; . = not tested or not shown.

SMILES	sPLA2-III inh	Efflux pump inh	SKN-1 block	Mot1-301 SUMO	sPLA2 confirm	BODIPY interf	others
COc1ccc(CCN2C(=O)N[C@@H](CCC(=O)O)C2=O)cc1	-3.7	0.0	14.6	-25.7	.	.
COc1cc(/C=C2/C(C)=C(C#N)c3nc(N)c(C#N)c(C)c32)ccc1OCC(=O)O	-3.5	-0.1	.	-13.1	.	.
CC(C)(CO)CNc1ccn2nccc2n1	21.5*	.	11.6	.	0.3	-1.6
O=C(Nc1nc(-c2ccccn2)cs1)c1ccc(-c2ccccc2F)o1	21.2*	-0.4	1.5	15.3	24.1*	3.6
Nc1nc(-c2ccccc2)c(N=Nc2ccc(Cl)cc2)s1	19.3*	0.1	21.2	3.5	34.3*	7.1*
C/C(=N\OCc1nc2ccccc2c(=O)n1/N=C/c1cc(C)cc([N+](=O)[O-])c1O)c1ccccc1	22.3*	0.1	-4.9	-7.3	33.2*	8.8*
CC1CCN(S(=O)(=O)c2ccc(NC(=O)C3CCCCC3C(=O)O)cc2)CC1 (configuration not stated)	.	.	-3.9	.	.	.
Cc1ccc(N2C(=O)c3cccc4c([N+](=O)[O-])ccc(c34)C2=O)c2cccnc12	8.2	0.1	-3.0	8.4	.	.
CC(C)CNc1cccc2c1S(=O)(=O)N[C@@H](CC(C)C)CO2	10.3	.	.	.	.	.
CC(NC(=O)C(C(=O)c1cccc([N+](=O)[O-])c1)n1cc(Cl)ccc1=O)c1ccccc1 (configuration not stated)	24.5*	0.1	4.5	-4.0	-5.7	-5.6
COc1ccc(NCC(=O)Nc2ccc(Br)cc2F)c(OC)c1	22.1*	-0.1	0.2	i	22.8*	4.0
CC1Oc2ccccc2C=C1/C=N\NC(=O)c1cccnc1 (configuration not stated)	-5.5	0.0	3.8	8.8	.	.
Cc1[nH]c(C)c(S(=O)(=O)NCc2ccc(F)cc2)c1C(=O)N1CCCC1	6.1	0.7	6.2	29.4	.	.
CC1CCC(NC(=O)C(NS(=O)(=O)c2cccc3nsnc23)C(C)C)CC1 (configuration not stated)	86.5*	-0.1	-1.9	4.6	-4.5	-7.2
CC1(C)CC(CCN)(Cc2ccccc2Cl)CCO1 (configuration not stated)	19.7*	0.2	22.9	-9.3	10.5	-11.6
C=CC[n+]1c(-c2ccccc2)csc1NC(C)(C)C	19.5*	-0.1	-8.7	9.3	21.2*	-4.0
Cc1ccc(S(=O)(=O)NCCCC(=O)O)cc1	3.2	0.0	4.6	-2.8	.	.
O=S(=O)(Nc1nc2ccccc2nc1Nc1ccc2c(c1)OCO2)c1ccccc1	-3.7	0.0	11.1	-3.0	.	.
c1ccc(-c2nnc(-c3ccco3)o2)cc1	2.6	-0.1	21.3	-8.8	.	.
COc1cc(/C=N/N2C(=O)CSC2=S)ccc1O	-1.7	0.1	14.9	-7.3	.	.
COC(=O)c1cc(C(=O)Nc2nc3ccccc3[nH]2)cc([N+](=O)[O-])c1	29.0*	-0.2	8.3	-5.1	14.8	7.0*
COc1ccc(CCN2CCCn3c2nc2c3c(=O)n(CC(C)C)c(=O)n2C)cc1OC	24.1*	0.2	-9.0	-0.9	12.8	-16.9
O=C(NCc1nnc2c(C(F)(F)F)cc(Cl)cn12)c1cccnc1	7.4	-0.2	12.7	11.0	.	.
O=Cc1nc(Nc2cc(F)cc(F)c2)nc(NC2CCCC2)n1	28.5*	.	.	.	22.6*	-7.7
O=C(CNC(=O)c1cc2c(n(-c3ccccc3)c1=O)CCCC2=O)c1ccccc1	0.5	-0.1	-0.7	-9.6	.	.
SMILES	sPLA2-III inh	Efflux pump inh	SKN-1 block	Mot1-301 SUMO	sPLA2 confirm	BODIPY interf	others
CCCN1CCCCC(NC(=O)c2ccccc2OC)C1=O (configuration not stated)	7.1	.	.	.	.	.
CCCCNC(=O)C[C@H]1C[C@@]2(C(=O)OC)C(=C[C@H](COCc3ccccc3)O[C@@H]2C)N(Cc2ccc3c(c2)OCO3)C1=O	-6.4	.	.	.	.	.
CC(C)NC(=S)NC(c1ccccc1)(c1ccccc1)c1ccccc1	21.6*	0.2	10.5	24.5	29.0*	-12.5
COc1ccc(C2c3ccc(O)cc3Oc3ncn4nc(-c5cccnc5)nc4c32)cc1OC (configuration not stated)	-23.0	0.1	1.4	1.4	.	.
Cc1ccccc1SCCNC(=O)CCc1ccccc1	.	0.1	.	-0.8	.	.
N=C1C=CC(=C(c2ccc(N)cc2)c2ccc(N)cc2)C=C1	21.4*	.	59.7*	.	17.3	-1.0
COc1ccccc1C(=O)O/N=C(\N)c1ccccn1	15.4	0.0	-5.4	-11.1	.	.
O=c1oc2ccc(Br)cc2cc1-c1nc2ccccc2o1	8.3	0.3	4.4	0.5	.	.
O=C(NNC(=S)NC1CC2C=CC1C2)c1cccnc1 (configuration not stated)	22.0*	0.1	16.3	282.6	21.2*	-8.0
CC(C)C(=O)NC(c1ccc(Cl)cc1Cl)c1ccc2cccnc2c1O (configuration not stated)	25.1*	-0.1	14.7	-7.7	32.5*	-0.4
Clc1ccc(-c2nnc(-c3ccccc3)c(-c3ccccc3)n2)cc1	11.6	-0.2	9.1	6.1	.	.
CC(Nc1cc(N2CCCC2)ccc1[N+](=O)[O-])c1ccccc1 (configuration not stated)	1.1	-0.1	-14.8	-2.2	.	.
CCC(C)[C@@H](C(=O)NCC1CCC(C(=O)O)CC1)n1nnc2ccccc2c1=O (some centres not stated)	19.7*	-0.4	0.4	172.2	2.2	-4.3
C=CCn1c(NCCc2ccccc2)nc2c1c(=O)n(C)c(=O)n2C	1.9	0.1	-12.4	-11.7	.	.
CC(=O)C1=C(O)C(=O)N(C)C1c1ccccc1[N+](=O)[O-] (configuration not stated)	24.9*	0.1	-9.7	1.9	-1.2	-1.9
N=C(N)SCc1ncccc1O	.	0.1	10.1	-2.7	.	.
CCCn1nnc(NC(=O)c2ccc(OCC)c(Cl)c2)n1	24.4*	0.1	-2.1	-2.9	-1.8	-7.0
CCCCNC(=S)NNC(=O)c1nn(C)c(C)c1Cl	23.3*	0.0	7.9	-22.7	20.6*	0.0
Oc1ccccc1-c1nc(NCc2ccco2)c2ccccc2n1	-6.1	0.0	1.8	-8.6	.	.
O=C(c1cccs1)n1ccc2ccc(-c3ccc4ccn(Cc5ccccc5)c4c3)cc21	14.3	.	.	.	.	.
COc1nc(Nc2ccc(O)cc2)nc(OC(C(F)(F)F)C(F)(F)F)n1	-10.5	-0.1	-4.9	0.6	.	.
O=C(CNC(=O)c1ccco1)Nc1ccc(N2CCCCCC2)cc1	22.5*	-0.2	-8.7	-7.1	12.2	0.3
O=C(O)c1cc(Br)ccc1NS(=O)(=O)c1cccc2nsnc12	-21.4	0.0	31.0	4.6	.	.
COC(=O)C1=C(C)N(Cc2cccc(C(F)(F)F)c2)C(=NCc2ccccc2C(F)(F)F)NC1c1cccc(C(F)(F)F)c1 (configuration not stated)	-11.0	.	.	.	.	.
S=C(NCC1CCCO1)Nc1ccc(Cl)cc1Cl (configuration not stated)	24.5*	-0.1	-2.8	-8.2	3.2	-3.9
O=C(/C=C/c1ccccc1)NC(=S)NNC(=O)c1cnccn1	24.5*	-0.3	18.1	-0.8	33.9*	-0.8	535nm interf DR=>122
